Experimental data: PMC4336329 (PLoS ONE, 2015)
The campaign covered roughly 310,000 compounds. About 2,200 (0.71%) showed an effect of 50% or more. Effects have a minus sign here. For the sample, strong results were picked, then their nearest neighbours and some compounds at random.

Biological target: human ether-à-go-go-related gene (hERG) potassium channel (human, UniProt Q12809)
Test: primary screen, population patch clamp on CHO cells stably expressing hERG; higher = less effect of the substance

human ether-à-go-go-related gene (hERG) potassium channel, sequence (Q12809 whole entry, looked up): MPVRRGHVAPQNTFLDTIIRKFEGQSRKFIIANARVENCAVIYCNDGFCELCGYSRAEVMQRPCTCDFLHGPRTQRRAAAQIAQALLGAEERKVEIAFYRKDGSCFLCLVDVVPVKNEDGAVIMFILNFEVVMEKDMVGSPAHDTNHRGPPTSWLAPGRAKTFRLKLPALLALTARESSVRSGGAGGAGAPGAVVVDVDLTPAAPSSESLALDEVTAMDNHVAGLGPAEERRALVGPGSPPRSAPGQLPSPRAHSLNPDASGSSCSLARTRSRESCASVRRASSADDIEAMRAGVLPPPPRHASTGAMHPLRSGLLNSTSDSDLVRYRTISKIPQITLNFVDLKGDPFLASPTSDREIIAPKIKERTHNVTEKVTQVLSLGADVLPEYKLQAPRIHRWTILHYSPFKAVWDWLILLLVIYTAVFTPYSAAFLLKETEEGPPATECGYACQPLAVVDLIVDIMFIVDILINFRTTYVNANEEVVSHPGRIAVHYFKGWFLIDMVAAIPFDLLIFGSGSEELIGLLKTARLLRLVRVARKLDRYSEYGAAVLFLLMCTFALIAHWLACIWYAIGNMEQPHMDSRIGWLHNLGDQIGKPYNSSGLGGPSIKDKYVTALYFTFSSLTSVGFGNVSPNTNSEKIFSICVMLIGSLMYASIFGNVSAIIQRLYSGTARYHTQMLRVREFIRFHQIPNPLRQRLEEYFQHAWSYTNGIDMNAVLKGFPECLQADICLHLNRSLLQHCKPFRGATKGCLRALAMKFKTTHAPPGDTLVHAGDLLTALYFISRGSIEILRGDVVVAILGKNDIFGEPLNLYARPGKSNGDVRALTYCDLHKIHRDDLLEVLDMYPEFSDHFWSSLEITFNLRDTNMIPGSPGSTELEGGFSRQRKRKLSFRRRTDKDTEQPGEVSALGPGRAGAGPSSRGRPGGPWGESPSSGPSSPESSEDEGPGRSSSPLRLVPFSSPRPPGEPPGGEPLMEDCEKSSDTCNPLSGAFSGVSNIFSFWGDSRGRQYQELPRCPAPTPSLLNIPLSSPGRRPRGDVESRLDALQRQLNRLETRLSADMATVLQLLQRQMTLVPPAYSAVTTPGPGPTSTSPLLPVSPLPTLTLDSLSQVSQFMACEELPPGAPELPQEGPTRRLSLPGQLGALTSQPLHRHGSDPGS

Structure (SMILES) | hERG current change (%, negative = inhibition) at 1uM
CN(C)CCCn1cnc2c(c1=N)C(c1ccccc1)c1ccc3ccccc3c1O2 (stereo not drawn) | -61.9%
COc1ccc(Br)c(C(=O)OCC(=O)NC2CCCCCC2)c1 | -1.39%
Cc1cc(N2CCOCC2)n2cc(-c3ccc(F)cc3)nc2n1 | -34.9%
COc1ccccc1N(CC(=O)NC1CCCC1)C(=O)CCC(=O)Nc1cc(C)on1 | 8.06%
OCCC1CN(Cc2cccc3nccnc23)CCN1C1CCCC1 (stereo not drawn) | 3.17%
CC(=O)NS(=O)(=O)c1ccc(NC(=O)C(Sc2ccccc2)c2ccccc2)cc1 (stereo not drawn) | 7.09%
CCN1CCCC(OC(=O)C(c2ccccc2)c2ccccc2)C1.Cl (stereo not drawn) | -53%
c1ccc(Cn2ncc3ccccc32)cc1 | 10.6%
COc1ccc(CN2CCN(Cc3cc(=O)oc4cc(C)ccc34)CC2)c(OC)c1OC | -87.6%
Cc1ccc(NC(=O)C(c2ccc(Cl)cc2)N2CCOCC2)cc1 (stereo not drawn) | 16.1%
c1ccc(N2CCN(c3nc(-c4cccs4)nc4ccccc34)CC2)cc1 | 4.12%
COc1ccccc1C(=O)Nc1ccnn1C1CCN(CCCC2CCCC2)CC1 | -93.2%
CCN1CCN(S(=O)(=O)c2ccc(Cl)c(C(=O)NC(C)c3ccccc3Cl)c2)CC1 (stereo not drawn) | 5.99%
COCCn1nnnc1C(c1ccc(OC)cc1OC)N1CCN(c2ccccc2F)CC1.Cl (stereo not drawn) | -2.19%
O=C1CC2(CCN(C(=O)c3ccc([N+](=O)[O-])cc3)CC2)Oc2ccccc21 | -87.5%
COc1ccc(C(=O)Nc2ccnn2C2CCN(Cc3ccc4nonc4c3)CC2)cc1 | -0.334%
Cc1ccc(C(=O)c2c3ccc(C(F)(F)F)cc3[n+]([O-])n2CCC(N)=O)cc1 | -28.8%
N=c1c2c(-c3ccccc3)c(-c3ccccc3)n(Cc3ccco3)c2ncn1Cc1ccccc1 | -4.13%
CC(=O)Nc1cccc(OCc2c(F)cccc2Cl)c1 | 4.98%
COc1ccc(C2=[N+]([O-])C(C)(C)N(O)C2(C)C)cc1 | 10.1%
COc1cccc(C(=O)Nc2ccc(Cl)c(C(F)(F)F)c2)c1 | 8.09%
C=CCON/C(CCC)=C1\C(=O)CC(C)(C)CC1=NC | 18.6%
O=C(NCc1ccncc1)/C(=C/c1cccc([N+](=O)[O-])c1)NC(=O)c1ccccc1 | -31.2%

Structure (SMILES) | hERG current change (%, negative = inhibition) at 1uM
c1ccn2cc(-c3ccc4c(c3)OCCO4)nc2c1 | 4.22%
COc1ccc(-n2c(-c3ccc(Br)cc3)c[n+]3c2CCCCC3)cc1.[Br-] | -24.6%
CN(C)CCCN(C(=O)c1ccc(C(=O)c2ccccc2)cc1)c1nc2c(F)cccc2s1 | -1.61%
O=C1CC2(CCN(C(=O)c3cccc(F)c3)CC2)Oc2ccccc21 | -32.6%
COc1ccc(Cl)cc1C(=O)Nc1ccc2nc3n(c(=O)c2c1)CCCC3 | -51.8%
COc1ccc2nc(C)cc(N3CCN(S(=O)(=O)c4ccccc4F)CC3)c2c1 | -62.2%
Cn1c(=O)oc2cc(S(=O)(=O)NCCN3CCN(c4ccccc4F)CC3)ccc21 | 3.83%
Cc1ccc(OCC(=O)NNC(=O)CSc2nnc(-c3ccc(C)cc3)n2C)cc1 | 7.24%
COc1ccc(C2c3ccc(O)cc3Oc3ncn(Cc4ccccc4)c(=N)c32)cc1OC (stereo not drawn) | -0.742%
Cc1ccc2nc(C)n(-c3ccc(F)cc3)c(=O)c2c1 | 19%
COc1ccc(N2CCc3c(C)nc4c(OC)cc(OC)cc4c32)c(OC)c1 | -47.6%
CCn1ccc(C(=O)NC2CCCC2)n1 | 8.64%
CCN(Cc1ccccc1)CC(O)COC(c1ccc(OC)cc1)c1ccc(OC)cc1 (stereo not drawn) | -32.9%
CCOC(=O)c1ccc(NS(=O)(=O)c2ccc3oc(=O)[nH]c3c2)cc1 | 7.04%
Cl.c1ccc(Nc2c3c(nc4ccccc24)CCC3)cc1 | -33.1%
CCOCCCNc1nc2nc3ccc(C)cn3c(=O)c2cc1C(=O)NCC1CCCO1 (stereo not drawn) | -76%
Cc1ccc(=O)n(C(C(=O)NCc2ccco2)C(=O)c2ccc(F)cc2)c1 (stereo not drawn) | 6.1%
Cc1ccc(CN2CC(C(=O)Nc3ccc(F)c([N+](=O)[O-])c3)CC2=O)cc1 (stereo not drawn) | -1.97%
Cc1cccc(C)c1OCC(O)CN.Cl.O (stereo not drawn) | 10.5%
COCCn1c(SCC(=O)c2c[nH]c3ccccc23)nnc1-c1ccncc1 | 7.84%
CCCCNC(=O)/C(=C/c1ccccc1)NC(C)=O | 1.06%
CCCCCCCNC(=O)C1(CC2CC(c3cccc(Br)c3)=NO2)CCN(C(=O)OC(C)(C)C)CC1 (stereo not drawn) | 4.2%
CC(/C=N/NC(=O)c1ccncc1)=C\c1ccco1 | 14.7%

Structure (SMILES) | hERG current change (%, negative = inhibition) at 1uM
Nc1ccc(O)cc1 | 10.2%
Cc1cc(=O)n2nc(N3CCC(C(=O)NCC(C)c4ccccc4)CC3)sc2n1 (stereo not drawn) | 11.7%
O=[N+]([O-])c1ccc(CN2CCOCCOCCN(Cc3ccc([N+](=O)[O-])cc3)CCOCC2)cc1 | -86.9%
COc1ccccc1Nc1ncnc2ccc(C)cc12 | 12.7%
CCCOC(=O)c1ccc(NS(=O)(=O)c2cccs2)cc1 | 8.05%
O=C(O)c1cncc(Br)c1 | 8.7%
CCCC(=O)Nc1ccc(N2CCN(CC)CC2)c(Cl)c1.Cl | -17.9%
CN(C)CCCN(C(=O)c1cccs1)c1nc(-c2ccccc2)cs1 | -50.7%
CCOC(=O)N1CCC(N2CCCC(C(=O)c3ccccc3OC)C2)CC1 (stereo not drawn) | -59.3%
COc1ccc(C2C(C(=O)N3CCN(c4ccccn4)CC3)CCC(=O)N2c2ccc(OC)cc2)cc1 (stereo not drawn) | -0.548%
CC(=O)c1nc2ccccc2n1Cc1ccccc1 | 9.31%
N#CCCN(CCN1CCCC1)S(=O)(=O)c1ccc(-c2ccc([N+](=O)[O-])cc2)cc1 | -76.5%
Cc1ccc(NC(=O)CN(C)C(=O)CSc2nc(C)cs2)cc1 | 3.7%
COc1ccc(C(=O)N/N=C/c2ccc(OC)c(CN3CCc4cc(OC)c(OC)cc4C3C)c2)cc1 (stereo not drawn) | -85.1%
O=C(c1c(F)cccc1F)N1CCN(c2ncccn2)CC1 | 12.5%
CCN(c1ccccc1)c1nc(=O)c2cccnc2s1 | 5.88%
Cc1nnc(SCc2ccc(C(=O)c3ccc(Cl)cc3)o2)n1-c1ccccc1 | -14.1%
COc1ccccc1N1CCN(S(=O)(=O)c2ccc(-c3cnc(C4CC4)o3)cc2)CC1 | 14%
CCc1oc(C(=O)O)cc1COC | -4.45%
CCN1CCN(c2ccc([N+](=O)[O-])cc2C#N)CC1 | -49.8%
COc1cc2c(cc1OC)C(=S)NC(C)(C)C2 | 14.8%
Cn1c(CCN2CCCCC2)nc2cc(NC(=O)COc3ccc(Cl)cc3)ccc21 | -89.6%
CCN(CC)CCNC(C(=O)Nc1ccc([N+](=O)[O-])cc1Br)c1ccccc1 (stereo not drawn) | -86.5%

Structure (SMILES) | hERG current change (%, negative = inhibition) at 1uM
CCCCCCC(O)(CCN1CCCCC1)c1ccccc1.Cl (stereo not drawn) | -17.1%
CC(Sc1nnc(Nc2ccccc2F)s1)C(=O)NC1CC1 (stereo not drawn) | 3%
COc1ccc(S(=O)(=O)N2CCCCCC2)cc1C(=O)N(C)Cc1ccccc1F | 6.9%
Nc1cccc2c1C(=O)N(C(=O)c1ccc(Cl)c(S(=O)(=O)N3CCCCCC3)c1)C2=O | 13.1%
CCOC(=O)C(Cc1c(F)cccc1F)(NC(C)=O)C(=O)OCC | 8.71%
Cn1c(SCC(=O)NC(=O)Nc2ccccc2)nnc1-c1ccncc1 | 9.09%
CC1CCCCN1CCNC(=O)CCc1nnc2n(Cc3ccccc3)c(=O)c3ccccc3n12 (stereo not drawn) | -8.67%
COc1ccc(C(=O)NNC(=O)C(=O)NC2CCCCC2)cc1 | 4.11%
CCOc1ccc(CN2CCN(Cc3ccsc3)C(CCO)C2)cc1CO (stereo not drawn) | -17.3%
CN(C)CCCN(C(=O)COc1ccc(Cl)cc1)c1nc2ccc(F)cc2s1.Cl | 8.45%
CN(CCC#N)C(=O)COc1ccc(Br)cc1Cl | 3.5%
CCOC(=O)c1oc2ccccc2c1CSc1nnnn1-c1ccc(C)cc1 | 5.36%
COc1ccc(CCn2c(=N)c(S(=O)(=O)c3ccccc3)cc3c(=O)n4ccccc4nc32)cc1 | 10.8%
O=C(NCCN1CCOCC1)c1cc2cc(Br)ccc2oc1=O | 0.63%
CCCCN(C(=O)CSc1nn(-c2ccc(F)cc2)c(=S)s1)c1c(N)n(CCCC)c(=O)[nH]c1=O | 8.15%
COc1ccc(/C=N/NC(=O)c2ccoc2C)cc1CN1CCN(c2ccc(F)cc2)CC1 | -19.3%
CCc1ccc(CN2CCC(n3nccc3NC(=O)c3ccccc3Cl)CC2)cc1 | -92.3%
Cc1cc(=O)[nH]c(SC(C)C(=O)Nc2cccc3ccccc23)n1 (stereo not drawn) | 6.33%
CCOC(=O)C1(CC2CCCCO2)CCN(Cc2nccn2-c2cccc(C)c2)CC1 (stereo not drawn) | -1.48%
COC(=O)c1sc(S(=O)(=O)N2CCC(C(N)=O)CC2)c(C(=O)OC)c1C | -10.8%
CCOC(=O)N1CCN(C(=O)/C(=C/c2ccc(Br)cc2)NC(=O)c2ccc(OC)cc2)CC1 | -81.5%
